# Reference: the supplement of paper PMC10849652
# The full data set covers some 7,900 targets. This sample favours those with a hit. About 0.6% of all pairs of compound and target were hits. A number with no mark means an inactive call.
# Legend:
# Assay in all cases: log2 fold change, soluble protein after heating vs DMSO (PISA); higher = thermal stabilisation; K562 cells, 10 uM, 30 min; active = over 0.2 and 3.5 SD of the protein, either way, in both replicates (recomputed)
# [1] = compound: C1COCCN1CCN2C3=CC=CC=C3N=C2NC(=O)C4=CC(=CC=C4)[N+](=O)[O-] [IRAK-1-4 Inhibitor I]
# Method in brief: (§1)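 K562 cells at 2×10^6 cells/mL were exposed to 10 μM compound for 30 min, then aliquots were heated for 3 min across 48°C-58°C, pooled, and extracted in PBS containing 0.5% NP-40 at 4°C. The supernatant after 21,000xg for 90 min was taken as soluble protein and measured by TMTpro 16plex LC-MS/MS with channel sums equalised. Thermal stability is reported relative to control samples, with values from duplicates. Fold changes are given on a log2 scale.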
# [2] = compound: C=CC(=O)N1CCC[C@@H](n2nc(-c3ccc(Oc4ccccc4)cc3)c3c(N)ncnc32)C1 [ibrutinib]
# Method in brief: as §1
# [3] = compound: CC(=O)c1cnc2ccc(-c3cc(Cl)c(O)c(Cl)c3)nc2c1N[C@H]1CC[C@H](CN(C)C)CC1
# Method in brief: as §1
# [4] = compound: CC(C)(C)Cn1c(N)nc2ccc(-c3[nH]c(C(C)(C)C)nc3-c3ccc(F)cc3)nc21 [ralimetinib]
# Method in brief: as §1
# [5] = compound: CC(C)(O)CC(=O)NCCn1ccc2ncnc(Nc3ccc(Oc4cccc(C(F)(F)F)c4)c(Cl)c3)c21
# Method in brief: as §1
# [6] = compound: CC(C)C1=C2N=C(C=C(N2N=C1)NCC3=CC=CC=C3)NCCCCCCN
# Method in brief: as §1
# [7] = compound: CC(C)C[C@@H](C=O)NC(=O)[C@H](CC(C)C)NC(=O)[C@H](CC(C)C)NC(=O)OCc1ccccc1
# Method in brief: as §1
# [8] = compound: CC(C)N(C[C@H]1O[C@@H](n2cnc3c(N)ncnc32)[C@H](O)[C@@H]1O)[C@H]1C[C@@H](CCc2nc3cc(C(C)(C)C)ccc3[nH]2)C1 [pinometostat]
# Method in brief: as §1
# [9] = compound: CC1=C(C(CC(=O)N1)C2=CC=C(C=C2)C(F)(F)F)C(=O)NC3=C(C=C4C(=C3)C=NN4)F
# Method in brief: as §1
# [10] = compound: CC1=C(C2=C(C=C1)C(=O)C3=CC=CC=C3N2CCCN)C
# Method in brief: as §1
# [11] = compound: CC1=C(C=C(C=C1)NC(=O)C2=CC(=CC=C2)C(C)(C)C#N)NC3=CC4=C(C=C3)N=CN(C4=O)C
# Method in brief: as §1
# [12] = compound: CC1=C(C=C(C=C1)NC(=O)C2=CC(=CC=C2)N(C)C)NC(=O)C3=CC=C(C=C3)O
# Method in brief: as §1
# [13] = compound: CC1=CC=C(C=C1)SC2=C3C=C(SC3=CN=C2)C(=O)N
# Method in brief: as §1
# [14] = compound: CC1=NC(=CC=C1)C2=C(N=C(N2)C(C)(C)C)C3=CC4=NC=CN=C4C=C3
# Method in brief: as §1
# [15] = compound: CCCCN(Cc1ccc(C(=O)NO)cc1)C(=O)Nc1ccccc1 [Nexturastat A]
# Method in brief: as §1
# [16] = compound: CCCS(=O)(=O)Nc1ccc(F)c(C(=O)c2c[nH]c3ncc(-c4ccc(Cl)cc4)cc23)c1F [vemurafenib]
# Method in brief: as §1
# [17] = compound: CCCS(=O)(=O)Nc1ccc(F)c(C(=O)c2c[nH]c3ncc(Cl)cc23)c1F
# Method in brief: as §1
# [18] = compound: CCCc1cc(C)[nH]c(=O)c1CNC(=O)c1cc(-c2ccnc(N3CCN(C)CC3)c2)cc2c1cnn2C(C)C
# Method in brief: as §1
# [19] = compound: CCN(CC)Cc1ccc2cc(COC(=O)Nc3ccc(C(=O)NO)cc3)ccc2c1 [givinostat]
# Method in brief: as §1
# [20] = compound: CCN(CCCOc1ccc2c(Nc3cc(CC(=O)Nc4cccc(F)c4)[nH]n3)ncnc2c1)CCOP(=O)(O)O [barasertib]
# Method in brief: as §1
# Chain of UniProt Q12894 (Q12894 whole entry, looked up): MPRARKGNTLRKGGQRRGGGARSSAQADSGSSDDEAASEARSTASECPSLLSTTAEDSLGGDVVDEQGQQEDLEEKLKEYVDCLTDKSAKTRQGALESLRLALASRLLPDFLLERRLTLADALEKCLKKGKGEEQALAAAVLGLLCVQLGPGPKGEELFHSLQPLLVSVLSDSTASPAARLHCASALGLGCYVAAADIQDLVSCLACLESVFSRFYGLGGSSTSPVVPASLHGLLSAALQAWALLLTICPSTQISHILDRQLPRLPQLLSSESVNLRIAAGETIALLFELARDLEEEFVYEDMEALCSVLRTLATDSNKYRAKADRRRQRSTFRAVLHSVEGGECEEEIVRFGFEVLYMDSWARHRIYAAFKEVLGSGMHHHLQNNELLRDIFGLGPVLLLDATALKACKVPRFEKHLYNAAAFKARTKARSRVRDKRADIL
# Chain of UniProt P85037 (P85037 whole entry, looked up): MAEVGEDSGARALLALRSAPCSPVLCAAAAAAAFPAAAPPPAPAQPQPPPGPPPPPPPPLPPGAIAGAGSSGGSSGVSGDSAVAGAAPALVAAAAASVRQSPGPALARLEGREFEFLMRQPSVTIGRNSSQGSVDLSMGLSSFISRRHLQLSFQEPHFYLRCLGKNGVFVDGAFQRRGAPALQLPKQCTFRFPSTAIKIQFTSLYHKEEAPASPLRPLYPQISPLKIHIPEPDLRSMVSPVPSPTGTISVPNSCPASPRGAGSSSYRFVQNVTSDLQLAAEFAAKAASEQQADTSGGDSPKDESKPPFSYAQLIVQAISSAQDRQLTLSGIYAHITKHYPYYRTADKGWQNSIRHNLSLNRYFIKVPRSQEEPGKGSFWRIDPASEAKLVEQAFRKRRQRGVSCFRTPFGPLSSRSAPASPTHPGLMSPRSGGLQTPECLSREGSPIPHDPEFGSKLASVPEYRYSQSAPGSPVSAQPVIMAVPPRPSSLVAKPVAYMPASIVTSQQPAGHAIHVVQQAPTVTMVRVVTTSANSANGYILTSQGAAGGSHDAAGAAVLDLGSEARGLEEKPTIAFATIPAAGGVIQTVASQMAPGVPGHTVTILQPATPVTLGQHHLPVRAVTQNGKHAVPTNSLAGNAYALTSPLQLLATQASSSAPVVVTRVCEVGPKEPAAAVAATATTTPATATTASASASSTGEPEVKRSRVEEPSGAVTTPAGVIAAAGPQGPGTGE
# Chain of UniProt Q9UBN7 (Q9UBN7 whole entry, looked up): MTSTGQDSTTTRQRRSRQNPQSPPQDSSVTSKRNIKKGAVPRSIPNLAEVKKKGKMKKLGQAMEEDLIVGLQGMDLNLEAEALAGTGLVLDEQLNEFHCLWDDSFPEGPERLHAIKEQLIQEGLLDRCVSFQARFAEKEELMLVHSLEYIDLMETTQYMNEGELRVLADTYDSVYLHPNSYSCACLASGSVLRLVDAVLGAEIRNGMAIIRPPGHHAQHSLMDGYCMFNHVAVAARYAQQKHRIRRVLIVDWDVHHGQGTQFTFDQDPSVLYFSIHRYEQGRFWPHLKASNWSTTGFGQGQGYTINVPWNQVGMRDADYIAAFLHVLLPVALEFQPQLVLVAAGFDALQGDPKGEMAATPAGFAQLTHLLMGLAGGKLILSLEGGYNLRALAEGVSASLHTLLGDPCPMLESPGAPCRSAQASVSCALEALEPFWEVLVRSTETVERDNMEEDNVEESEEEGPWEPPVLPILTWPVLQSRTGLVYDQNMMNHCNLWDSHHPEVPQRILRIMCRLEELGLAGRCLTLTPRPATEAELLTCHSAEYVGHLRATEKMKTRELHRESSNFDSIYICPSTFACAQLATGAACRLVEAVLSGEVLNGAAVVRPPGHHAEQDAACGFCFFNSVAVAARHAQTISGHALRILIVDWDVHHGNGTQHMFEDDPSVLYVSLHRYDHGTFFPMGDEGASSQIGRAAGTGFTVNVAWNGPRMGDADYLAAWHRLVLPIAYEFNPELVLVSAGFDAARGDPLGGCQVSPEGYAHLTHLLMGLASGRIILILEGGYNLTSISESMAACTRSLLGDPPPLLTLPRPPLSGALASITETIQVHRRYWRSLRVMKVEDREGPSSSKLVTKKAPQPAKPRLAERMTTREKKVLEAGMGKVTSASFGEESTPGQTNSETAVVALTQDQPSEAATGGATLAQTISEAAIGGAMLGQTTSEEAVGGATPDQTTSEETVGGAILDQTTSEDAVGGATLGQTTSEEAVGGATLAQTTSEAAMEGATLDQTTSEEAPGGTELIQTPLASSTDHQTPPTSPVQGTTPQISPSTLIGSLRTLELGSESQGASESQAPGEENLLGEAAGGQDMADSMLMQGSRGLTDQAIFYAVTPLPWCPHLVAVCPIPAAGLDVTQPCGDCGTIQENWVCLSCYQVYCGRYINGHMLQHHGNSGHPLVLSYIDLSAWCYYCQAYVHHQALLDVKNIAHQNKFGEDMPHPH
# Chain of UniProt Q6P3S6 (Q6P3S6 whole entry, looked up): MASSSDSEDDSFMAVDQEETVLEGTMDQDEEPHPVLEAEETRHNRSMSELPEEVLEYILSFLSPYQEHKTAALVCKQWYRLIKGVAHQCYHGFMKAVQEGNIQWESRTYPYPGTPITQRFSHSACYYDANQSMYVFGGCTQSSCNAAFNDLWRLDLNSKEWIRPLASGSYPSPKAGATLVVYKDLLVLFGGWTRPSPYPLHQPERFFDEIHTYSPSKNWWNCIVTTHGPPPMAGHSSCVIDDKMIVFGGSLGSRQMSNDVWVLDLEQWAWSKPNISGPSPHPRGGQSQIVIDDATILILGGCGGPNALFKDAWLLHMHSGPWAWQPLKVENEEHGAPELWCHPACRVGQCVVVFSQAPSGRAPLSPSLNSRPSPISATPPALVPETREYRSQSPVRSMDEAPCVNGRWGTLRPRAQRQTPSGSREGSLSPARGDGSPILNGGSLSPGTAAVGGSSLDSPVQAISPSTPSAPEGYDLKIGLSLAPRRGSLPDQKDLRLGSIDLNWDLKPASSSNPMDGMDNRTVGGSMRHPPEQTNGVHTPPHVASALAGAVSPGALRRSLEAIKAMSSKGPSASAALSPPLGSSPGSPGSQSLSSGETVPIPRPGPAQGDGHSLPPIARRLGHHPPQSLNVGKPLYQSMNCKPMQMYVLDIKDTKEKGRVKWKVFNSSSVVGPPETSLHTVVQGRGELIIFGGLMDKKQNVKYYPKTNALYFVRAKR
# Chain of UniProt P14324 (P14324 whole entry, looked up): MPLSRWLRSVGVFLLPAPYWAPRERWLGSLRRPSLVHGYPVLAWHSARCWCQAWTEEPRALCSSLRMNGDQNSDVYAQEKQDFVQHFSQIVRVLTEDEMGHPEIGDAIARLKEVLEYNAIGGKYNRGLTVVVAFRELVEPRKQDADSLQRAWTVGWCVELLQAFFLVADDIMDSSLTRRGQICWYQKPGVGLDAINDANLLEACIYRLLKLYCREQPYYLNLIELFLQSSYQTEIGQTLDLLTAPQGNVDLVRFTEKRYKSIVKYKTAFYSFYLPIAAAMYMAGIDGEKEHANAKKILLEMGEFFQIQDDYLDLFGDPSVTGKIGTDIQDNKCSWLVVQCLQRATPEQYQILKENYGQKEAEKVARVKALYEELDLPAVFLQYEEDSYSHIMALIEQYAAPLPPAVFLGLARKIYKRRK
# Chain of UniProt Q9Y3D6 (Q9Y3D6 whole entry, looked up): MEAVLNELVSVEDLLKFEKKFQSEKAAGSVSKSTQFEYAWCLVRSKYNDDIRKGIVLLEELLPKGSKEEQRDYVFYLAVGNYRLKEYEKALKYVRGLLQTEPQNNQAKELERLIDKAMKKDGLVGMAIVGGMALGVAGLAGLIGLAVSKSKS
# Chain of UniProt Q86UX7 (Q86UX7 whole entry, looked up): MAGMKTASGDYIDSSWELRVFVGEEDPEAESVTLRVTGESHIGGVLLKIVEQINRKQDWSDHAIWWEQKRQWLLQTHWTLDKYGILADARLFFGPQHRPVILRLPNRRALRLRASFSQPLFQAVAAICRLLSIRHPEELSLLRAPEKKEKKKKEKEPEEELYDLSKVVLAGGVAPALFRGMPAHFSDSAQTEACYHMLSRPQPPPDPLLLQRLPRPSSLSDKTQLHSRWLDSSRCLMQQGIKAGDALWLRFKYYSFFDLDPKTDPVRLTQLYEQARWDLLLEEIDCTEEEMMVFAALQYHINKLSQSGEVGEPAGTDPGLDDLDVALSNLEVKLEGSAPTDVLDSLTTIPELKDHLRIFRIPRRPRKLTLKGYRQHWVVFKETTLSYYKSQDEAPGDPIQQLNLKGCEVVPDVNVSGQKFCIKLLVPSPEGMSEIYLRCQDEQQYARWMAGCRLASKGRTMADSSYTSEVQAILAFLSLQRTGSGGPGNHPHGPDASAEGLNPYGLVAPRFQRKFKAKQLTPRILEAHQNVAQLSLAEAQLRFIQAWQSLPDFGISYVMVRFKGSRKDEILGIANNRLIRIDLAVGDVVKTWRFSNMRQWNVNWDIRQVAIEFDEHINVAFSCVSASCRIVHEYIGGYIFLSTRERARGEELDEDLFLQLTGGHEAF
# Chain of UniProt Q86UL3 (Q86UL3 whole entry, looked up): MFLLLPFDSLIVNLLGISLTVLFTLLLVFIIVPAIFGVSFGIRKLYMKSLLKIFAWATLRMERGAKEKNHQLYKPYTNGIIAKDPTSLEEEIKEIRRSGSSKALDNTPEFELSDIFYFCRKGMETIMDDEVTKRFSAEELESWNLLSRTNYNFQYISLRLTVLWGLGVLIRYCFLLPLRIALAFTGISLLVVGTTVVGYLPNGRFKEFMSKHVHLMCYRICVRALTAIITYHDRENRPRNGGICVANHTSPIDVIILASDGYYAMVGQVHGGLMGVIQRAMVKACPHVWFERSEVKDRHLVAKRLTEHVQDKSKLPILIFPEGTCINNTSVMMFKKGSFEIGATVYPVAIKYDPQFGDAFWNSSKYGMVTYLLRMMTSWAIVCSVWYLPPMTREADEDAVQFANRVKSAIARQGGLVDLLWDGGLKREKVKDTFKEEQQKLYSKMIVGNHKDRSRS
# Chain of UniProt P63218 (P63218 whole entry, looked up): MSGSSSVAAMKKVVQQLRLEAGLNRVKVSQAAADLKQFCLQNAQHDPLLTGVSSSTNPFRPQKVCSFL
# Chain of UniProt P52657 (P52657 whole entry, looked up): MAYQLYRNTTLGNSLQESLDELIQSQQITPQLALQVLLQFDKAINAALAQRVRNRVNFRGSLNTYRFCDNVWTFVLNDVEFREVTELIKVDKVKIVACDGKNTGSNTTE
Target,log2 fold change [1],log2 fold change [2],log2 fold change [3],log2 fold change [4],log2 fold change [5],log2 fold change [6],log2 fold change [7],log2 fold change [8],log2 fold change [9],log2 fold change [10],log2 fold change [11],log2 fold change [12],log2 fold change [13],log2 fold change [14],log2 fold change [15],log2 fold change [16],log2 fold change [17],log2 fold change [18],log2 fold change [19],log2 fold change [20]
GBF1 (UniProt Q92538),-0.033,-0.049,-0.044,0.017,-0.05,-0.088,0.015,0.115,-0.016,0.007,-0.049,-0.071,-0.012,-0.028,0.078,0.028,0.059,0.014,0.07,0.028
FIS1 (UniProt Q9Y3D6),0.029,0.003,0.067,-0.036,0.029,-0.023,-0.025,-0.074,0.004,-0.031,-0.024,0.006,0,0,-0.018,0.048,-0.046,-0.009,-0.014,-0.027
FOXK1 (UniProt P85037),0.046,0.121,-1.03 (active),-0.027,0.015,0.111,0.052,-0.002,-0.05,0.154,0.323,-0.01,-0.362,-0.063,-0.091,0.097,0.182,-0.129,-0.025,-0.221
GYS1 (UniProt P13807),-0.151,0.009,-0.976 (active),0.095,0.158,-0.253,0.141,0.412,0.042,0.046,0.057,-0.04,-0.068,-0.13,0.515,0.052,-0.01,0.091,0.108,-0.033
FANCD2 isoform 1 (UniProt Q9BXW9),-0.002,0.025,-0.155,-0.082,-0.029,-0.354 (active),-0.266,0.062,0.002,-0.369 (active),0.003,-0.007,0.027,-0.035,-0.09,0.033,0.099,-0.031,0.017,0.043
HDAC6 (UniProt Q9UBN7),-0.086,0.314,-0.03,0.034,-0.023,0.069,-0.025,0.009,-0.046,0.021,0.016,-0.041,0.022,-0.091,0.522 (active),0.004,-0.018,-0.015,1.03 (active),0
IFRD2 isoform 2 (UniProt Q12894),0.141,0.063,0.369,-0.045,0.013,0.07,0.019,0.144,-0.116,-1.69 (active),0.093,0.035,-0.129,-0.13,0.055,-0.043,0.062,-0.225,-0.2,-0.142
FERMT3 (UniProt Q86UX7),-0.019,-0.036,-0.039,0.01,-0.048,-0.091,-0.022,-0.002,-0.009,0.003,0.019,-0.024,0.037,0.054,-0.013,0.036,0.083,0.03,0.048,0.019
FBXO42 (UniProt Q6P3S6),-0.103,-0.009,-0.108,-0.064,-0.093,-0.169,0.011,-0.051,-0.038,0.086,-0.033,0.164,-0.038,0.04,-0.072,-0.086,0.083,-0.025,0.09,0.015
GNG5 (UniProt P63218),-0.022,0.039,0.047,0.072,-0.084,0.109,-0.065,-0.072,-0.071,0.002,0.147,-0.17,-0.02,0.074,0.068,0.038,0.004,0.022,-0.063,-0.064
GTF2A2 (UniProt P52657),0.013,-0.028,-0.002,-0.078,-0.026,0.051,-0.019,-0.064,0.016,-0.357 (active),0.009,-0.029,0.052,0.03,-0.091,-0.083,-0.017,-0.053,-0.044,0.007
FDPS (UniProt P14324),-0.127,-0.066,-0.096,0.048,-0.319,-0.63 (active),-0.028,0.048,0.007,0.083,-0.061,-0.068,0.109,-0.077,0.068,0.034,-0.001,-0.005,0.156,0.081
HMG20A (UniProt Q9NP66),-0.05,0.043,-0.015,0.275,0.062,0.043,-0.405,0.026,-0.008,0.007,-0.051,-0.009,-0.153,-0.016,0.033,0.027,0.016,0.149,0.03,0.024
GPAT4 (UniProt Q86UL3),-0.144,-0.081,0.044,-0.058,-0.09,0.145,0.007,-0.029,-0.015,0.047,0.05,-0.004,0.014,-0.004,-0.004,0.036,0.027,0.019,-0.024,0.027
IDH3A (UniProt P50213),0.033,0.021,-0.008,-0.085,-0.044,0.034,0,-0.029,0.008,0.015,-0.029,-0.003,0.031,0.015,-0.084,0.009,-0.009,-0.014,-0.06,-0.006
